Test results taken from PubChem BioAssay (EPA / NIEHS).
Several values for one entry are separate records, joined by “and”; a condition that tells them apart may be missing. Equal entries are not always repeated. Results filed as inconclusive are left out. Some compounds were tested as several samples or in several runs, with calls that do not always agree. Activity calls are given as the source filed them. How the source made its calls: active means hit-call score of the fitted dose curve at least 0.9, where 1 is the maximum; inconclusive means response in the unintended direction; inactive means score below 0.9.

Tests used:
[1] = target: Androgen Receptor/SRC-1 Co-activator, AR (gene 367) (UniProt P10275); assay: OT_AR_ARSRC1_0960: Odyssey Thera (OT) 16-hour HEK293T Protein-Complementation Assay for Androgen Receptor/SRC-1 Co-activator (AID 2283353);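 further: actives raise the signal above DMSO so potency reflects increased AR and SRC-1 complex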
Outline: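 Sixteen-hour cell assay: Venus halves fused to AR and SRC-1 in HEK293T report binding. Images at 488/635 nm give an N/C ratio in the 488 nm channel over ≥400 cells, analysed as signal increase over DMSO.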

[2] = target: Androgen Receptor/SRC-1 Co-activator, AR (gene 367) (UniProt P10275); assay: OT_AR_ARSRC1_0480: Odyssey Thera (OT) 8-hour HEK293T Protein-Complementation Assay for Androgen Receptor/SRC-1 Co-activator (AID 2283354);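 further: hits raise the complementation signal above DMSO so AC50 marks enhancers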
Outline: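 Split-Venus PCA, stable HEK293T, AR/SRC-1 fusions; 8 h exposure. Readout: 488nm N/C fluorescence ratio, ≥400 cells/image; fitted upward vs DMSO baseline.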

[3] = target: Estrogen receptor beta (Homo sapiens) (UniProt Q92731); assay: OT_ER_ERbERb_0480: Odyssey Thera (OT) 8-hour HEK293T Protein-Complementation Assay for Estrogen Receptor-beta/-beta Homodimer (AID 2283357);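 further: active means signal gain over DMSO baseline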
Outline: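 Homodimerization of ER-beta LBD measured by protein-fragment complementation in HEK293T; 8 h dosing; fixed, Draq5 counterstain; fluorescence intensity gain over DMSO baseline, positive fitting direction; laser scanning cytometry.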

[4] = target: Peroxisome proliferator-activated receptor gamma (Homo sapiens) (UniProt P37231); assay: NVS_NR_hPPARg: NovaScreen (NVS) Nuclear Receptor Binding Assay for human Peroxisome Proliferator-activated Receptor gamma (PPARg) (AID 2283370)
Outline: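 Extracted receptor protein, cell-free; compound incubated 2 h then fluorescence polarization read. Baseline: DMSO. Actives from 25 uM duplicate screen re-run across concentrations.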

[5] = target: rat Androgen Receptor (AR), Ar (gene 24208) (UniProt P15207); assay: NVS_NR_rAR: NovaScreen (NVS) Nuclear Receptor Binding Assay for rat Androgen Receptor (AR) (AID 2283366)
Outline: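 Actives from a duplicate single-concentration (25 uM) primary run went on to concentration series. Displacement of radioligand was counted by filtration and scintillation, 18 h post-dose, using prostate extracts from testosterone-pretreated rats, with DMSO as baseline.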

[6] = target: human Dopamine Transporter (DAT), SLC6A3 (gene 6531) (UniProt Q01959); assay: NVS_TR_hDAT: NovaScreen (NVS) Transporter Assay for human Dopamine Transporter (DAT) (AID 2283374);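 further: activity means loss of bound radioligand signal relative to DMSO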
Outline: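 hDAT membranes + tritiated/iodinated radioligand, competitive displacement; 1 h; filter scintillation readout. Single conc 25 uM (duplicate), then conc-response for actives. DMSO = negative control.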

[7] = target: T1, Estrogen receptor (Homo sapiens) + Estrogen receptor beta (Homo sapiens) (UniProt P03372+Q92731); assay: OT_ER_ERaERb_0480: Odyssey Thera (OT) 8-hour HEK293T Protein-Complementation Assay for Estrogen Receptor-alpha/-beta Heterodimer (AID 2283352)
Outline: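 Human HEK293T cells were treated for 8 hours and receptor heterodimerisation was detected through reconstitution of a fluorescent reporter split between ER-alpha and ER-beta ligand-binding domains. Activity was analysed as gain of signal against DMSO.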

[8] = target: T1, Estrogen receptor (Homo sapiens) + Estrogen receptor beta (Homo sapiens); assay: OT_ER_ERaERb_1440: Odyssey Thera (OT) 24-hour HEK293T Protein-Complementation Assay for Estrogen Receptor-alpha/-beta Homodimer (AID 2283356);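 further: heteromer of ER alpha and ER beta binding domains; hits raise reporter fluorescence and both agonists and antagonists give an increase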
Outline: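 24 h exposure; HEK293T PCA cells with ERα/ERβ LBD fragments; signal rise in nuclear or whole-cell fluorescence over vehicle.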

[9] = target: human Peroxisome Proliferator-activated Receptor alpha (PPARa), PPARA (gene 5465) (UniProt Q07869); assay: NVS_NR_hPPARa: NovaScreen (NVS) Nuclear Receptor Binding Assay for human Peroxisome Proliferator-activated Receptor alpha (PPARa) (AID 2283359);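 further: activity means loss of TR-FRET signal versus DMSO baseline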
Outline: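 TR-FRET signal measured at 1 h post-dosing; loss-of-signal versus DMSO negative control taken as activity. Extracted gene-protein, cell-free format. Initial single-point duplicates at 25 uM, then concentration-response retests.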

[10] = target: rat Serotonin Transporter (SERT), Slc6a4 (gene 25553) (UniProt P31652); assay: NVS_TR_rSERT: NovaScreen (NVS) Transporter Assay for rat Serotonin Transporter (SERT) (AID 2283375)
Outline: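 Using rat forebrain membrane SERT, test chemicals compete with a radioligand for 1 hour, and bound counts are taken by filter-based scintillation. Screening starts at 25 uM in duplicate, followed by concentration series for actives.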

[11] = target: rat Mineralocorticoid Receptor (MR), Nr3c2 (gene 25672) (UniProt P22199); assay: NVS_NR_rMR: NovaScreen (NVS) Nuclear Receptor Binding Assay for rat Mineralocorticoid Receptor (MR) (AID 2283355)
Outline: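 Radioligand displacement, scintillation readout; tissue source adrenalectomized rat brain supernatant. Read 24 h post-dose. Screened in duplicate at 25 uM, DMSO negative control, controls on every plate; actives re-run in concentration series.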

[12] = target: Nuclear receptor subfamily 1 group I member 2 (Homo sapiens) (UniProt O75469); assay: NVS_NR_hPXR: NovaScreen (NVS) Nuclear Receptor Binding Assay for human Pregnane X Receptor (PXR) (AID 2283365);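 further: a drop in FRET signal versus DMSO baseline means the compound binds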
Outline: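 Read-out: TR-FRET, human PXR, 2 h post-dosing, cell-free. Loss of signal vs DMSO taken as binding activity; 25 uM primary, concentration series secondary.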

[13] = target: guinea pig Sigma Receptor, Non-selective Binding, SIGMAR1 (gene 100135589) (UniProt Q60492); assay: NVS_OR_gSIGMA_NonSelective: NovaScreen (NVS) Nuclear Receptor Binding Assay for guinea pig Sigma Receptor, Non-selective Binding (AID 2283367)
Outline: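 Membranes from guinea pig brain incubated with radioligand and test chemical for 1 h, then filtered and scintillation-counted. Duplicate primary testing at 25 uM, with concentration-series follow-up for actives.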

[14] = tested on: guinea pig Dopamine Transporter (DAT), gene 100714898; assay: NVS_TR_gDAT: NovaScreen (NVS) Transporter Assay for guinea pig Dopamine Transporter (DAT) (AID 2283369);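 further: active compounds lower bound radioligand signal relative to DMSO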
Outline: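 Primary pass: duplicate wells at 25 uM, threshold e.g. 30% inhibition. Follow-up: singleton concentration-response, highest 50 uM. Radioligand binding on guinea pig striatal membranes, 2 h, filtration scintillation detection.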

[15] = tested on: rat Norepinephrine Transporter (NET), gene 83511; assay: NVS_TR_rNET: NovaScreen (NVS) Transporter Assay for rat Norepinephrine Transporter (NET) (AID 2283373)
Outline: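 Competitive radioligand displacement at the rat NET using forebrain membrane preparations, 1 h incubation, filter-based scintillation readout. Primary testing in duplicate at a single 25 uM concentration; confirmed actives retested across concentrations.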

[16] = target: Retinoic acid receptor alpha (Homo sapiens) (UniProt P10276); assay: NVS_NR_hRAR_Antagonist: NovaScreen (NVS) Nuclear Receptor Binding Assay for human Retinoic Acid Alpha Receptor Antagonism (RAR) (AID 2283358)
Outline: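 Read-out: time-resolved FRET binding signal, 2 h post-dose, cell-free extracted protein. Antagonism scored as signal loss versus DMSO negative control. Primary single-concentration screen at 25 uM in duplicate; concentration series for actives.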

[17] = target: human Adenosine Transporter (Adot), SLC29A1 (gene 2030) (UniProt Q99808); assay: NVS_TR_hAdoT: NovaScreen (NVS) Transporter Assay for human Adenosine Transporter (Adot) (AID 2283368)
Outline: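 Binding displacement on U937 extracted protein, read 1 h post-dose by filtration and scintillation counting. Primary duplicate test at 25 uM, then singleton concentration series with 50 uM top; DMSO baseline.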

[18] = target: human Thyroid Receptor Alpha (TRa), THRA (gene 7067) (UniProt P10827); assay: NVS_NR_hTRa_Antagonist: NovaScreen (NVS) Nuclear Receptor Binding Assay for human Thyroid Receptor Alpha Antagonism (TRa) (AID 2283362);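 further: activity is loss of signal relative to DMSO baseline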
Outline: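 In this biochemical format, receptor protein is dosed with chemical and read after 1 hour via AlphaLISA. Decreases from the DMSO baseline indicate antagonist activity; screening used 25 uM in duplicate before concentration-response confirmation.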

[19] = target: Retinoic acid receptor alpha (Homo sapiens) (UniProt P10276); assay: NVS_NR_hRARa_Agonist: NovaScreen (NVS) Nuclear Receptor Binding Assay for human Retinoic Acid Alpha Receptor Agonism (RAR) (AID 2283361)
Outline: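 TR-FRET signal, 2 h post-dosing; cell-free extracted protein; DMSO = baseline, positive fitting direction; 25 uM single-point duplicate, then concentration series for actives.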

[20] = target: human Serotonin Transporter (SERT), SLC6A4 (gene 6532) (UniProt P31645); assay: NVS_TR_hSERT: NovaScreen (NVS) Transporter Assay for human Serotonin Transporter (SERT) (AID 2283372)
Outline: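 Human platelet membrane preparation; displacement of radioligand from serotonin transporter measured after 1 h by filtration and scintillation counting. Single 25 uM duplicate screen, then concentration series for actives, with DMSO as negative baseline.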

Measured: AC50

human Thyroid Receptor Alpha (TRa), THRA (gene 7067), sequence (P10827 whole entry, looked up): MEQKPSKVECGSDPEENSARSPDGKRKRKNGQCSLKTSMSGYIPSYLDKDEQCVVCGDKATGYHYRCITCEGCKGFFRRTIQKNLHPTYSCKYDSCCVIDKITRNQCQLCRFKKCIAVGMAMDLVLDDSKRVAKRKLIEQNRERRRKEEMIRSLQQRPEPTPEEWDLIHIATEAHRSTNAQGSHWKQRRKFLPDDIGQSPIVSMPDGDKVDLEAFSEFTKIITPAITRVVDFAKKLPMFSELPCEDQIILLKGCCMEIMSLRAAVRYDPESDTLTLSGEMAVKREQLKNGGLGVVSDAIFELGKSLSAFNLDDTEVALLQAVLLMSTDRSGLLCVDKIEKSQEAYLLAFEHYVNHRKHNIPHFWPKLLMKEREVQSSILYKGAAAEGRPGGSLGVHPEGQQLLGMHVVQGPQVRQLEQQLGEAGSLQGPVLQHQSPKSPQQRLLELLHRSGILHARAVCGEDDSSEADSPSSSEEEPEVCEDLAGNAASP
Estrogen receptor beta (Homo sapiens), sequence (Q92731 whole entry, looked up, the tested form may be a part): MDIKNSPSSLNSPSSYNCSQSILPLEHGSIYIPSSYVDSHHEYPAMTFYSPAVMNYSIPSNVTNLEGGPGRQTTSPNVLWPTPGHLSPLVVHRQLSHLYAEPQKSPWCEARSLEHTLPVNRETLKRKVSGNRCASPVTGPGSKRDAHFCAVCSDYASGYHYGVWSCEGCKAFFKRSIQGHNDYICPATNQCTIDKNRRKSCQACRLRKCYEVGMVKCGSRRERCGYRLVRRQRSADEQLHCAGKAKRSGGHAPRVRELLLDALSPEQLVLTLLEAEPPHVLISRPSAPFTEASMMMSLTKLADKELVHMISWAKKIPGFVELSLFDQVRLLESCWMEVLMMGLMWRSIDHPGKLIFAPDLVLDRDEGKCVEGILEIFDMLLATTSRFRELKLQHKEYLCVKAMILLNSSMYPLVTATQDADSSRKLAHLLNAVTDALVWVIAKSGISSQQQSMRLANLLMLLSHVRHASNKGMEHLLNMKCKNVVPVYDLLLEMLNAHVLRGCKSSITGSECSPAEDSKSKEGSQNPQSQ
T1 sequence (P03372 whole entry, looked up, the tested form may be a part): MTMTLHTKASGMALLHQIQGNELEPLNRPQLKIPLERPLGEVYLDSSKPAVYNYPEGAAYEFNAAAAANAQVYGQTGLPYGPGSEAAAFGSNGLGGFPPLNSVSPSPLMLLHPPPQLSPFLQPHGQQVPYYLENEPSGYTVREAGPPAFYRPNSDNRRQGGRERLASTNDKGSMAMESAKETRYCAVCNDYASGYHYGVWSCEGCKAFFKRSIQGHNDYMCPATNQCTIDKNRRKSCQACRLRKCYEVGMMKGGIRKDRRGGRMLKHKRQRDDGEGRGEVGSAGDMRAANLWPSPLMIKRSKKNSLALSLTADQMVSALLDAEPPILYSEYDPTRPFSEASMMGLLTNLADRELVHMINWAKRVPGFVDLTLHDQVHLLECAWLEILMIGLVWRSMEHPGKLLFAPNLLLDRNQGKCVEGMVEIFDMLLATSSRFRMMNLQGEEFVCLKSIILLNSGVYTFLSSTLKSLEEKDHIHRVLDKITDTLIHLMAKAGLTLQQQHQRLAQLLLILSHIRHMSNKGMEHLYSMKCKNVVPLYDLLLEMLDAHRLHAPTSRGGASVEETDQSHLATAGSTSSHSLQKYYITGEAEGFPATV
T1 sequence (Q92731 whole entry, looked up, the tested form may be a part): as the sequence (Q92731 whole entry, looked up, the tested form may be a part) above
human Peroxisome Proliferator-activated Receptor alpha (PPARa), PPARA (gene 5465), sequence (Q07869 whole entry, looked up): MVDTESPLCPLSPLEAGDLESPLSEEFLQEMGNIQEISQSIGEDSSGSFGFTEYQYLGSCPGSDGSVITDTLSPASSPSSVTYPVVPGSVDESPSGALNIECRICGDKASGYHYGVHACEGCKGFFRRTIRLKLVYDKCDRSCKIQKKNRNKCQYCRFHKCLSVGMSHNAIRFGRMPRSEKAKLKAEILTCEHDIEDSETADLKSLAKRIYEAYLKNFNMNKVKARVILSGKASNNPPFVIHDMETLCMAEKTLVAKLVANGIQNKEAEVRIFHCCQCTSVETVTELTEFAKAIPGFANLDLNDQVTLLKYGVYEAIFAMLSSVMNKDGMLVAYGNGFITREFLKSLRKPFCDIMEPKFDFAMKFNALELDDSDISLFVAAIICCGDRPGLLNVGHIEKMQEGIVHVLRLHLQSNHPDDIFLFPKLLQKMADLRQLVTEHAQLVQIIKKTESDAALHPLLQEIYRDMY
Nuclear receptor subfamily 1 group I member 2 (Homo sapiens), sequence (O75469 whole entry, looked up): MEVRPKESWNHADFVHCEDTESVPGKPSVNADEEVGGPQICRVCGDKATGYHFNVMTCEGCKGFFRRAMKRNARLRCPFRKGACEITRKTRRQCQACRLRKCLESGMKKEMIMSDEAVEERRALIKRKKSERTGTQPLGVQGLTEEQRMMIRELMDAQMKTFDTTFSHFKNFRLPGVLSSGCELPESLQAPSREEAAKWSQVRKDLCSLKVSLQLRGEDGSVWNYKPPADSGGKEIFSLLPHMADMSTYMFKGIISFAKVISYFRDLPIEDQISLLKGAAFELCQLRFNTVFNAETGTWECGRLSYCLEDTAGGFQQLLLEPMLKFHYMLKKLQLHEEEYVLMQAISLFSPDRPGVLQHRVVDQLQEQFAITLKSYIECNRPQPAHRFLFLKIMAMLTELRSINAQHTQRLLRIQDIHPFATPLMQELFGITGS
rat Androgen Receptor (AR), Ar (gene 24208), sequence (P15207 whole entry, looked up): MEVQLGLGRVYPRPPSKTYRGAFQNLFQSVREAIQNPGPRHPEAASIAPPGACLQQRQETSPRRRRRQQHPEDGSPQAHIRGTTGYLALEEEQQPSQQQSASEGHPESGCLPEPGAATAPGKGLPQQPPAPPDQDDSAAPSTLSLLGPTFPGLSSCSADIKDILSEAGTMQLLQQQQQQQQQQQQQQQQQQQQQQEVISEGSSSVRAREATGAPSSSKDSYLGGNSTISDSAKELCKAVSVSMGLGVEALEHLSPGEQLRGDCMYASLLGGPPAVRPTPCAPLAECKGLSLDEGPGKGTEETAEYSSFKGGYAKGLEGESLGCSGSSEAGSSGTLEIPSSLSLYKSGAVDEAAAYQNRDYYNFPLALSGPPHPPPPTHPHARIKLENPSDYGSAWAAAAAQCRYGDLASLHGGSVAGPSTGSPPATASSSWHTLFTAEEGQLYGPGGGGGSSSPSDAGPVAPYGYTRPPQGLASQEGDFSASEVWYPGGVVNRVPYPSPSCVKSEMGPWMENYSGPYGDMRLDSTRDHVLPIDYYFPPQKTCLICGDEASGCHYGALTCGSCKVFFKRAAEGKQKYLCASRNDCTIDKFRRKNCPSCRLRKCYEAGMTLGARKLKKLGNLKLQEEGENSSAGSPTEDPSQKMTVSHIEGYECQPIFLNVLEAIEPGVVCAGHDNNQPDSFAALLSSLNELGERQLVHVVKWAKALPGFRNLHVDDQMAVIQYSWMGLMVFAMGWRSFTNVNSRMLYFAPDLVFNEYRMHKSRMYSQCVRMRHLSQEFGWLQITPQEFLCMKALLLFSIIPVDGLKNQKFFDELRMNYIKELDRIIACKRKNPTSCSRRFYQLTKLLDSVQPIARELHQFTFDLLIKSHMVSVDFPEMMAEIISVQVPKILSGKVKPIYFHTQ
Androgen Receptor/SRC-1 Co-activator, AR (gene 367), sequence (P10275 whole entry, looked up, the tested form may be a part): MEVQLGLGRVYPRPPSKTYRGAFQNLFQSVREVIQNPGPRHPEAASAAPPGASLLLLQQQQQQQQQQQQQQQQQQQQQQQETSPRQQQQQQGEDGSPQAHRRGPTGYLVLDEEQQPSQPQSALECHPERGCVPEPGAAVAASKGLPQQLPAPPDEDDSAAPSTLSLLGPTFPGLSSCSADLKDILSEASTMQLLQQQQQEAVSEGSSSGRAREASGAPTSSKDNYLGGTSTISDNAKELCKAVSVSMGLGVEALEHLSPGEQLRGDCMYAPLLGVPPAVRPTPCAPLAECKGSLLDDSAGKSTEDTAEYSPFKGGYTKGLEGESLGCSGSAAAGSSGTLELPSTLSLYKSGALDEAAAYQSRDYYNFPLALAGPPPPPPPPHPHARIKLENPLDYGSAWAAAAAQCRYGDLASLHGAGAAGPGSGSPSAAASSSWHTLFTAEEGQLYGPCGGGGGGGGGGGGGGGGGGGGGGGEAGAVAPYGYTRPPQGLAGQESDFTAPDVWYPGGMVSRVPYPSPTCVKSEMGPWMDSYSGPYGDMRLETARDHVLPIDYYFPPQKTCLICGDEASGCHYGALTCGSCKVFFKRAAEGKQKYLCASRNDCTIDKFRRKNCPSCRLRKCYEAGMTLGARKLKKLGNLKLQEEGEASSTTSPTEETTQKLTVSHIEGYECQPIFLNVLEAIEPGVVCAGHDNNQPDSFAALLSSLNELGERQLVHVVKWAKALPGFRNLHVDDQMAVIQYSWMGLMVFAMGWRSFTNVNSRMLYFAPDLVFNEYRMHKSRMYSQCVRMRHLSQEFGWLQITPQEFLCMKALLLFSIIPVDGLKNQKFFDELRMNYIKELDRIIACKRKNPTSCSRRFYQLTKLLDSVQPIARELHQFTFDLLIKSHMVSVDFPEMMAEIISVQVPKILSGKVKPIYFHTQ
Retinoic acid receptor alpha (Homo sapiens), sequence (P10276 whole entry, looked up): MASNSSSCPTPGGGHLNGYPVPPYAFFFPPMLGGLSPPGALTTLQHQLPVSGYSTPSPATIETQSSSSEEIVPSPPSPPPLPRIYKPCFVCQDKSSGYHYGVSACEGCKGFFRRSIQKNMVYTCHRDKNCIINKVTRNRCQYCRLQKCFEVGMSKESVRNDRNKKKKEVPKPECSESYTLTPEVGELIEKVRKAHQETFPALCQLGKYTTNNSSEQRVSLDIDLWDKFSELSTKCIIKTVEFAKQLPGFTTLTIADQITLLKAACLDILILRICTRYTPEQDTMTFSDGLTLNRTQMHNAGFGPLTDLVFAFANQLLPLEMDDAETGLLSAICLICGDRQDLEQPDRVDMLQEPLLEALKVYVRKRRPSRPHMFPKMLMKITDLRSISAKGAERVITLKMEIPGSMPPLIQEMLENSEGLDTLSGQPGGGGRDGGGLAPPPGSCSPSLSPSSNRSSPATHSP

CCOC(=O)C(C)Oc1ccc(Oc2nc3ccc(Cl)cc3o2)cc1 (configuration not stated)
inactive: [1] | [2] | [3] | [4]

CCCCOCCOCCOCc1cc2c(cc1CCC)OCO2
active: [6] 35.7 µM
inactive: [1] | [2] | [3] | [5] | [4]

CCCOC(=O)c1ccc(C(=O)OCCC)nc1
inactive: [7] | [2] | [8] | [3]

CCOC(=O)c1ccc(O)cc1
inactive: [7] | [8] | [3] | [9] | [10]
active: [7] 30.6 µM and 27.1 µM and 28 µM | [8] 32.2 µM and 26.9 µM and 26.8 µM | [3] 27.8 µM and 33.1 µM and 31.7 µM

CSC(=O)c1cccc2nnsc12
active: [1] 32.5 µM | [2] 22.4 µM

CCCCOC(=O)C(C)Oc1ccc(Oc2ccc(C(F)(F)F)cn2)cc1 (configuration not stated)
inactive: [7] | [8] | [3]

CC(C)(c1ccc(O)cc1)c1ccc(O)cc1
inactive: [1] | [2] | [11] | [12] | [13] | [4] | [15]
active: [1] 63.3 µM and 51 µM and 64.6 µM | [11] 12.1 µM | [9] 0.105 µM | [12] 8.08 µM and 10.9 µM | [5] 16.1 µM [middle of 4 runs] | [13] 8.43 µM | [14] 8.77 µM and 25.4 µM and 11.6 µM | [6] 8.34 µM [middle of 4 runs]

CCCCOC(=O)[C@@H](C)Oc1ccc(Oc2ccc(C(F)(F)F)cn2)cc1
inactive: [7] | [8] | [3]

CCCN(CCC)c1c([N+](=O)[O-])cc(C(F)(F)F)c(N)c1[N+](=O)[O-]
active: [7] 428 nM
inactive: [8] | [3] | [16] | [4]

CC(=O)[C@H]1CC[C@H]2[C@@H]3CCC4=CC(=O)CC[C@]4(C)[C@H]3CC[C@]12C
active: [13] 1.16 µM | [17] 6.22 µM | [4] 4.07 µM
inactive: [7] | [8] | [3] | [14] | [4]

CC(=O)S[C@@H]1CC2=CC(=O)CC[C@]2(C)[C@H]2CC[C@@]3(C)[C@@H](CC[C@@]34CCC(=O)O4)[C@H]12
inactive: [7] | [8] | [3] | [18] | [12] | [4]
active: [12] 25 µM

CC(C)CCCCCCc1ccc(O)cc1
inactive: [9] | [4]
active: [7] 1.36 µM and 1.78 µM and 1.89 µM | [8] 2.25 µM and 2.44 µM | [3] 836 nM and 1.48 µM and 1.04 µM | [6] 8.36 µM

CCOC(=O)COc1cc(-n2ncc(C(F)(F)F)c(C)c2=O)c(F)cc1Cl
inactive: [7] | [1] | [2] | [8] | [4]

C#CCOC(=O)[C@@H](C)Oc1ccc(Oc2ncc(Cl)cc2F)cc1
active: [6] 7.24 µM
inactive: [7] | [8] | [3] | [4]

C[C@]12C[C@H](O)[C@H]3[C@@H](CCC4=CC(=O)CC[C@@]43C)[C@@H]1CC[C@@H]2C(=O)CO
active: [13] 25 µM
inactive: [7] | [8] | [3] | [19] | [12]

COc1c(Cl)ccc(Cl)c1C(=O)O
inactive: [7] | [8] | [3] | [20] | [10]

CCN(Cc1c(F)cccc1Cl)c1c([N+](=O)[O-])cc(C(F)(F)F)cc1[N+](=O)[O-]
inactive: [11] | [3] | [14] | [6]
active: [7] 7660 nM | [8] 10.3 µM

CCCCC(CC)CN1C(=O)C2C3C=CC(C3)C2C1=O (configuration not stated)
inactive: [7] | [8] | [3] | [4]

c1ccc2[nH]c(-c3cscn3)nc2c1
inactive: [1] | [2] | [8] | [3]

O=C(Nc1ccc([N+](=O)[O-])cc1Cl)c1cc(Cl)ccc1O
inactive: [7] | [8] | [3] | [4]

Cc1nn(C)c(Oc2ccccc2)c1C=NOCc1ccc(C(=O)OC(C)(C)C)cc1
inactive: [7] | [1] | [2] | [8] | [3] | [14] | [6]

COC(=O)CSc1cc(N=c2sc(=O)n3n2CCCC3)c(F)cc1Cl
inactive: [1] | [2] | [5]

COC(=O)c1ccc(I)cc1S(=O)(=O)NC(=O)Nc1nc(C)nc(OC)n1
inactive: [11] | [3]
